HDAC3 inh: human HDAC3 inhibition; recombinant HDAC3, fluorogenic peptide/trypsin coupled, fluorescence; inhibition, % at 8.3 µM; actives 0.15% (n = 320,000); AID 2718; in the data active means inhibition above about 26%, passing the limit was not always enough; inconclusive means no clear call, values can overlap the other calls
APOBEC3G inh: blocks human APOBEC3G single-stranded DNA deamination; inhibition, % at 20 µM; actives 0.28% (n = 330,000); Q9HC16; recombinant A3G, ssDNA deamination FAM/TAMRA fluorescence; AID 493012;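 active means inhibition of at least 40% at 20 µM, with no more than 30% in the related APOBEC3A deaminase screen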
A3A deaminase: human APOBEC3A DNA deaminase inhibition | recombinant A3A, FAM/TAMRA ssDNA deamination fluorescence | P31941 | inhibition, % at 20 µM | actives 0.41% (n = 330,000) | AID 493011;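 active means at least 40% inhibition at 20 µM here, with at most 30% in a related deaminase screen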
LANA-H2B inh: blocks KSHV LANA binding to histone H2A/H2B; inhibition, % (test concentration not listed); actives 0.6% (n = 320,000); Q9QR71; AID 2629; cell-free LANA-H2A/H2B peptide, fluorescence polarization; in the data active means inhibition mostly above about 10%, no sharp cut-off; inactive means mostly below about 6.7%
APOBEC3G confirm: APOBEC3G (human) deaminase inhibition, confirmed; shares compounds with APOBEC3G inh; recombinant A3G ssDNA deaminase, UDG/FAM-TAMRA fluorescence; inhibition, % at 20 µM; actives 72% (n = 890);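 active means inhibition reaching a set limit in any replicate at 20 µM, the limit being 80% of the first screen's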
UDG ctr A3G: inhibits E. coli UDG, flagging false APOBEC3G inhibitors; shares compounds with APOBEC3G inh; UDG counterscreen, FAM/TAMRA oligo fluorescence; inhibition, % at 20 µM; 710 tested, under 10 active; AID 504715;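 active means compounds giving 40% or more inhibition at 20 µM in any one of the three replicates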;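 further: inhibitors lower the FAM signal released by uracil excision and alkaline cleavage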
A number is an active result. Sampled rows, rich in hits. Any-hit rate of the full collection: about 1.4%.

How did COc1ccc(CCCc2n[nH]c(=S)n2C)cc1C do in these assays?
HDAC3 inh: inactive; APOBEC3G inh: inactive; A3A deaminase: inactive; LANA-H2B inh: inactive

Results for NC(=O)c1ccc(NC(=O)COC(=O)c2ccc3c(c2)OCO3)cc1 ?
HDAC3 inh: inactive; APOBEC3G inh: inactive; A3A deaminase: inactive; LANA-H2B inh: inactive

How did CN(C)S(=O)(=O)c1cc(NC(=O)CN2CCN(c3ccc(O)cc3)CC2)ccc1Cl do in these assays?
HDAC3 inh: inactive; APOBEC3G inh: 58.1; A3A deaminase: inactive; LANA-H2B inh: inactive; APOBEC3G confirm: inactive; UDG ctr A3G: inactive

What do the screens show for `CC(C)NC(=O)Cn1cc(C(=O)C2CC2)c2ccccc21`?
HDAC3 inh: inactive; APOBEC3G inh: inactive; A3A deaminase: inactive; LANA-H2B inh: inactive

What do the screens show for `CCOC(=O)c1c(NC(=O)CCC(=O)O)sc2c1CCCCC2`?
HDAC3 inh: inactive; APOBEC3G inh: 40.4; A3A deaminase: inactive; LANA-H2B inh: inactive; APOBEC3G confirm: inactive

Results for CN(Cc1cccs1)C(=O)CNC(=O)c1ccco1 ?
HDAC3 inh: inactive; APOBEC3G inh: inactive; A3A deaminase: inactive; LANA-H2B inh: inactive

How did Cc1cccc2c1cnn2C(=O)Nc1ccccc1Cl do in these assays?
HDAC3 inh: inactive; APOBEC3G inh: inactive; A3A deaminase: inactive; LANA-H2B inh: inactive

What do the screens show for `CCOc1ccc2nc(NC(=S)N(C)C)sc2c1`?
HDAC3 inh: inactive; APOBEC3G inh: 46.7; A3A deaminase: inactive; LANA-H2B inh: inactive; APOBEC3G confirm: 54.6; UDG ctr A3G: inactive

What do the screens show for `Cc1ccc(NC(=O)CN(C)C(=O)c2cccc(S(=O)(=O)N3CCc4ccccc43)c2)cc1`?
HDAC3 inh: inactive; APOBEC3G inh: inactive; A3A deaminase: inactive; LANA-H2B inh: inactive

Results for COc1cc(OC)cc(C(=O)NCC2CCCN(C(=O)c3csc(C)n3)C2)c1 (stereo not given) ?
HDAC3 inh: inactive; APOBEC3G inh: inactive; A3A deaminase: inactive; LANA-H2B inh: inactive

What do the screens show for `CNC1(C)[C@H]2CC[C@H](C2)C1(C)C` (stereo not given in full)?
APOBEC3G inh: inactive; A3A deaminase: inactive

How did CCc1ccc(OCC(=O)NNC(=O)c2cc(S(=O)(=O)N(C)C)ccc2N2CCCC2)cc1 do in these assays?
APOBEC3G inh: inactive; A3A deaminase: inactive

How did CC1CCCN(C(=O)C2CCN(S(=O)(=O)c3cccs3)CC2)C1 (stereo not given) do in these assays?
APOBEC3G inh: inactive; A3A deaminase: inactive

Results for S=c1[nH]nc(-c2cccc(Cl)c2)n1Cc1ccccc1 ?
HDAC3 inh: inactive; APOBEC3G inh: inactive; A3A deaminase: inactive; LANA-H2B inh: inactive

Results for Cc1ccc(-c2n[nH]c(=S)n2/N=C/c2cccs2)cc1 ?
HDAC3 inh: inactive; APOBEC3G inh: inactive; A3A deaminase: inactive; LANA-H2B inh: inactive

What do the screens show for `CCC(=O)Nc1ccc(C(=O)CN2C(=O)NC3(CCOc4ccccc43)C2=O)cc1` (stereo not given)?
HDAC3 inh: inactive; APOBEC3G inh: inactive; A3A deaminase: inactive; LANA-H2B inh: inactive

What do the screens show for `O=C(Nc1nnc(-c2ccco2)s1)C1CCCCC1`?
HDAC3 inh: inactive; APOBEC3G inh: 56; A3A deaminase: inactive; LANA-H2B inh: inactive; APOBEC3G confirm: inactive; UDG ctr A3G: inactive

Results for CN1C(=O)CS/C1=N\NC(=O)COc1cccc2cccnc12 ?
HDAC3 inh: inactive; APOBEC3G inh: inactive; A3A deaminase: inactive; LANA-H2B inh: inactive

Results for Nn1c(Cc2cccc3ccccc23)n[nH]c1=S ?
HDAC3 inh: inactive; APOBEC3G inh: 47.3; A3A deaminase: inactive; LANA-H2B inh: inactive; APOBEC3G confirm: 82.2; UDG ctr A3G: inactive

How did COC(=O)CCC(=O)Nc1sc(C)c(C)c1C(N)=O do in these assays?
HDAC3 inh: inactive; APOBEC3G inh: 57; A3A deaminase: inactive; LANA-H2B inh: inactive; APOBEC3G confirm: 55; UDG ctr A3G: inactive

Results for S=c1[nH]nc(-c2ccccc2)n1/N=C/c1cccs1 ?
HDAC3 inh: inactive; APOBEC3G inh: 43.9; A3A deaminase: inactive; LANA-H2B inh: inactive; APOBEC3G confirm: 57.7; UDG ctr A3G: inactive

Results for O=C(NCCCc1ccccc1)[C@@H]1Cc2ccccc2CN1 ?
HDAC3 inh: inactive; APOBEC3G inh: 62; A3A deaminase: inactive; LANA-H2B inh: inactive; APOBEC3G confirm: 20; UDG ctr A3G: inactive

How did S=c1[nH]nc(-c2ccco2)n1/N=C/c1cccs1 do in these assays?
HDAC3 inh: inactive; APOBEC3G inh: 61.6; A3A deaminase: inactive; LANA-H2B inh: inactive; APOBEC3G confirm: 80.7; UDG ctr A3G: inactive

What do the screens show for `O=C(Nc1nnc(COc2ccc(Cl)cc2)s1)C1CCCO1` (stereo not given)?
HDAC3 inh: inactive; APOBEC3G inh: 45.1; A3A deaminase: inactive; LANA-H2B inh: inactive; APOBEC3G confirm: 20.8; UDG ctr A3G: inactive

How did C=CCn1c(-c2sccc2C)n[nH]c1=S do in these assays?
HDAC3 inh: inactive; APOBEC3G inh: 44; A3A deaminase: inactive; LANA-H2B inh: inactive; APOBEC3G confirm: inactive

How did CCCNC(=O)Cn1sc2nc(C)cc(C)c2c1=O do in these assays?
HDAC3 inh: inactive; APOBEC3G inh: 59.8; A3A deaminase: inactive; LANA-H2B inh: inactive; APOBEC3G confirm: 77.1; UDG ctr A3G: inactive

How did Nn1c(Cc2ccccc2F)n[nH]c1=S do in these assays?
HDAC3 inh: inactive; APOBEC3G inh: inactive; A3A deaminase: inactive; LANA-H2B inh: inactive

How did O=C(NCC1COc2ccccc2O1)c1ccc(F)c(S(=O)(=O)N2CCOCC2)c1 (stereo not given) do in these assays?
APOBEC3G inh: inactive; A3A deaminase: inactive

What do the screens show for `COc1ccc(CCNC(=O)C(NS(=O)(=O)c2cccc3nsnc23)C(C)C)cc1OC` (stereo not given)?
APOBEC3G inh: inactive; A3A deaminase: inactive

What do the screens show for `O=C1CC(c2ccc(O)c(O)c2)Oc2c1ccc(O)c2O` (stereo not given)?
HDAC3 inh: inactive; APOBEC3G inh: 41.1; A3A deaminase: inactive; LANA-H2B inh: inactive; APOBEC3G confirm: 54.5

Results for CCOC(=O)/C(C#N)=C(\O)c1ccc(NC(=O)c2ccc([N+](=O)[O-])cc2)cc1 ?
HDAC3 inh: inactive; APOBEC3G inh: inactive; A3A deaminase: inactive; LANA-H2B inh: inactive

How did Cc1ccc(C(=O)NNC(=O)CSc2nnc3c(n2)[nH]c2ccc(F)cc23)cc1 do in these assays?
HDAC3 inh: inactive; APOBEC3G inh: 56.5; A3A deaminase: inactive; LANA-H2B inh: inactive; APOBEC3G confirm: 64.3; UDG ctr A3G: inactive

What do the screens show for `COC(=O)CCC(=O)Nc1sc(Cc2ccccc2)c(C)c1C(N)=O`?
HDAC3 inh: inactive; APOBEC3G inh: 45; A3A deaminase: inactive; LANA-H2B inh: 22; APOBEC3G confirm: 57; UDG ctr A3G: inactive

How did S=c1[nH]nc(C2CCCCC2)n1/N=C/c1ccncc1 do in these assays?
HDAC3 inh: inactive; APOBEC3G inh: 48; A3A deaminase: inactive; LANA-H2B inh: inactive; APOBEC3G confirm: 68; UDG ctr A3G: inactive

What do the screens show for `COc1ccc(Cc2n[nH]c(=S)n2C)cc1Br`?
HDAC3 inh: inactive; APOBEC3G inh: 42.1; A3A deaminase: inactive; LANA-H2B inh: inactive; APOBEC3G confirm: 54.4; UDG ctr A3G: inactive
